Rows were chosen to be rich in hits. Some 9% of all compounds tested hit in one or more screens of this group.
G9a inh: qHTS Assay for Inhibitors of Histone Lysine Methyltransferase G9a; Histone-lysine N-methyltransferase EHMT2 (Homo sapiens), Q96KQ7; G9a H3K9 monomethylation, AlphaScreen, 2 h; Potency, µM (highest dose often 102 µM), without a hit: at the top dose activity, negative = inhibition, actives largely listed as inhibitors; hit rate 8.8% among 350,000; AID 504332, 2011; note: % is set by controls: 0 for no effect and ±100 for the full control effect; nearly all actives have a fitted effect of over 75% in size
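AlphaScreen detection with an anti-monomethyl H3K9 antibody quantified product after a 2 h room-temperature reaction containing 500 nM biotinylated H3K9 peptide, 20 µM SAM and 20 nM enzyme, which had been preincubated 15 min with compound.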
BAZ2B inh: qHTS Assay for Inhibitors of BAZ2B; Bromodomain adjacent to zinc finger domain protein 2B (Homo sapiens), Q9UIF8; hit rate 4.4% among 360,000; AID 504333, 2011; AlphaScreen BAZ2B-H3K14Ac peptide displacement; Potency, µM (doses to about 114 µM), for the others: at the top dose activity change, negative = inhibition, usual class: inhibitors; note: % is set by controls: 0 for no effect and ±100 for the full control effect; nearly all actives have a fitted effect of over 60% in size
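BAZ2B (50 nM) with biotin-H3(5-23)K14Ac peptide (50 nM) in PBS pH 7.4, 0.01% Tween-20, preformed 30 min, then compound 30 min at room temperature; top concentration 110uM. AlphaScreen streptavidin donor/nickel chelate acceptor beads (10 ug/mL final), 20 min dark, signal read.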
PLK1 PBD inh: qHTS for Inhibitors of PLK1-PDB (polo-like kinase 1 - polo-box domain): Primary Screen | Serine/threonine-protein kinase PLK1 (Homo sapiens), P53350 | Plk1 PBD binding of FITC phosphopeptide, fluorescence polarization | Potency, µM, inactives show max response, negative = inhibition, hits mostly inhibitors | hit rate 2.8% among 360,000 | AID 720504, 2013; note: series mostly up to about 57 µM; % is set by controls: 0 for no effect and ±100 for the full control effect; nearly all actives have a fitted effect of over 65% in size
ALOX12 inh: Primary qHTS assay for inhibitors of human arachidonate 12S-lipoxygenase (ALOX12): Round 2. Polyunsaturated fatty acid lipoxygenase ALOX12 (Homo sapiens), P18054. purified 12hLO, xylenol orange hydroperoxide absorbance. Potency, µM (doses to about 108 µM), without a hit: at the top dose activity change, negative = inhibition, usual class: inhibitors. hit rate 1.1% among 580,000. AID 1671190, 2021; note: % is set by controls: 0 for no effect and ±100 for the full control effect
Target sequence (P18054 whole entry, looked up): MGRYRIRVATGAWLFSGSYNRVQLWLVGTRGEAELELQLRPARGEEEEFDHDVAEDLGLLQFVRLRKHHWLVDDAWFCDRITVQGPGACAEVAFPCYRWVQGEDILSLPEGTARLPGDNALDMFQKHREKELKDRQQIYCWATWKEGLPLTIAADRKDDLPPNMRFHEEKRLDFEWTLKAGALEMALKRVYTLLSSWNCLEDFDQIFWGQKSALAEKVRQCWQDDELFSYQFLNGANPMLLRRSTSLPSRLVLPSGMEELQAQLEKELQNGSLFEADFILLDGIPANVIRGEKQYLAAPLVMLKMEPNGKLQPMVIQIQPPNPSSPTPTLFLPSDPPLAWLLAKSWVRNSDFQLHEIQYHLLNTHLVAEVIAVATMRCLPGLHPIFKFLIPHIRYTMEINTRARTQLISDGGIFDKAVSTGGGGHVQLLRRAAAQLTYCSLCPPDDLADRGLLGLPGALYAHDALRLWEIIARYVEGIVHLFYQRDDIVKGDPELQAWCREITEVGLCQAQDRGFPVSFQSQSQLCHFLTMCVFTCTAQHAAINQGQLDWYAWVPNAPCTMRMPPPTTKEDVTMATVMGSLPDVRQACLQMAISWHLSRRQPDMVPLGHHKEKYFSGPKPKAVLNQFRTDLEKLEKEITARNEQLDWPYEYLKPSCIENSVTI
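Purified human 12hLO at 150 nM in 25 mM Hepes, 0.01% Triton X-100, pH 7.0, preincubated 15 min at room temperature with compound. Reaction started with 40 uM arachidonic acid, 30 min at room temperature. Hydroperoxide measured by Fe-xylenol orange, 573/405 nm absorbance ratio.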
HP1b binding inh: HTS for Inhibitors of HP1-beta Chromodomain Interactions with Methylated Histone Tails; AlphaScreen HP1-beta / biotin-H3K9me3 peptide binding; Potency, µM (titrated, usually from 114 µM), for the others: top-dose activity change, negative = inhibition, usual class: inhibitors; hit rate 0.56% among 390,000; AID 540317, 2011; note: nearly all actives have a fitted effect of over 70% in size
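Compound inhibition of the preformed complex between 50 nM HP1-beta and 50 nM biotinylated H3K9me3 peptide was read by AlphaScreen. Buffer was PBS pH 7.4 with 0.01% Tween-20. Incubations ran 30 min at room temperature, with 10 ug/mL donor/acceptor beads.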
JMJD2A Tudor inh: qHTS Assay for Inhibitors of JMJD2A-Tudor Domain. Lysine-specific demethylase 4A (Homo sapiens), O75164. Potency, µM (doses to about 114 µM), for the others: at the highest dose activity change, negative = inhibition, usual class: inhibitors. AID 504339, 2011. hit rate 4.4% among 390,000. AlphaScreen JMJD2A-Tudor / H3K4me3 peptide binding; note: % is set by controls: 0 for no effect and ±100 for the full control effect; nearly all actives have a fitted effect of over 50% in size
Numbers without * were called inactive; i = inactive; ? = inconclusive; nt = no result given; [ ] = remark or other dose. Calls come from the whole dose curve; as a rule, active = well fitted curve in the direction sought with a large enough effect; inconclusive = small, poorly fitted or top-dose-only effect, or another doubt; inactive = no such curve, though single readings can be large; an effect the other way counts as inactive or inconclusive. Potency is the fitted concentration of half-maximal effect.

SMILES	G9a inh	BAZ2B inh	PLK1 PBD inh	ALOX12 inh	HP1b binding inh	JMJD2A Tudor inh
O=C(CSc1nnc2ccc(-c3cccnc3)nn12)Nc1cccc(F)c1	?	4%	-12%	-7%	40%	-9%
O=C(Nn1c(O)c(C=C2N=c3ccccc3=N2)sc1=S)c1ccccc1	1.4µM*	-29%	-4%	0%	0%	-34%
COc1ccc(-n2c(Cc3cccn3C)nnc2SCC(=O)Nc2nc(C)cs2)cc1	-17%	-22%	-9%	242%	64%	-20%
Cc1ccc(NC(=O)C2CCN(C(=O)N3CC4CC(C3)[C@H]3CCCC(=O)N3C4)CC2)cc1 (stereo not given in full)	nt	nt	nt	11%	nt	nt
Nc1nnc(-c2ccccc2Cl)s1	22µM*	2%	?	?	-19%	8%
O=C(Nc1ccccc1)Nc1nnc(SCC(=O)N2CCCCC2)s1	?	-4%	nt	-24%	99%	0%
CC1CCN(CC(=O)Nc2ccc(S(=O)(=O)N3CCC(C)CC3)cc2)CC1	nt	?	5%	?	?	0.79µM*
CC(=O)Nc1ccc(SC[C@H](Cc2ccccc2)N2CCN(CC(C)C)CCC2=O)cc1	-9%[12.7 µM]	-21%	34µM*	i	41%	-27%
O=C(Oc1cccc([N+](=O)[O-])c1)C1CCN(C(=O)c2ccc(F)cc2)CC1	83%	-11%	-11%	?	49%	-12%
COCC1CN(S(=O)(=O)c2ccc(F)cc2)CC12CCNCC2 (stereo not given)	nt	nt	nt	32%	nt	nt
Cn1nnnc1SCC1=C(C(=O)O)N2C(=O)C(NC(=O)C(O)c3ccccc3)C2SC1 (stereo not given)	-34%[2.33 µM]	nt	nt	nt	nt	nt
Oc1ccc(-c2csc(Nc3ncccn3)n2)cc1O	2.2µM*	nt	-15%	40µM*	71µM*	28µM*
O=C(NN1C(=O)c2cc(Br)ccc2NC1c1cc(Br)cc(Br)c1O)c1ccncc1 (stereo not given)	?	?	-14%	50µM*	-11%[57 µM]	-34%
CCc1ccc(NC(=O)N2c3ccccc3Sc3ccccc32)cc1	5%[59 µM]	4%	nt	-59%	30%	3%
COC(=O)CSc1nc2sc3c(c2c(=O)n1-c1ccc(OC)cc1)CCN(C)C3	12%	-7%	-12%	-20%	-6%	-25%
CCN(CC)c1ccc(/C=N/N(c2ccccc2)c2ccccc2)c(O)c1	?	10µM*	-12%	-24%	?	8.9µM*
CC(C)c1cc[n+](-c2nc([O-])sc2C=O)cc1	?	79µM*	?	?	20%	35µM*
COc1cc2ncnc(NCc3ccco3)c2cc1OC	?	-35%	-10%	0%	20%	-26%
Cc1ccc(N2CCN(c3ccc(C)cc3)C2c2cccnc2)cc1	-20%[12.7 µM]	35µM*	2%	-16%	?	40µM*
CSC1=NC(=O)/C(=C/c2ccc(SC)cc2)S1	-27%	-15%	-6%	-22%	19%	-21%
Cc1cccc(NC(=O)CSCC(=O)N2CCN(c3cccc(C(F)(F)F)c3)CC2)c1	14%[12.7 µM]	-2%	-11%	-2%	22%	-25%
C#CCOCCOCCOCCNc1nc(N2CCN(C(=O)Cn3cc(CCCCN)nn3)CC2)nc(N2CCN(C(=O)[C@H](C)n3cc(CCC(=O)O)nn3)CC2)n1	nt	nt	4%	-10%	80%	-6%
CC1Cc2ccccc2N1C(=O)CSc1nnc(NC(=O)Cc2cccs2)s1 (stereo not given)	20%[59 µM]	?	30µM*	0%	-33%	-29%[57.1 µM]

From PubChem BioAssay
